Screening data: PubChem, National Center for Advancing Translational Sciences (NCATS)
BCR signal inh: inhibitors of chronic active B-cell receptor signaling | Potency, µM (doses to about 46.1 µM), inactives show at the highest dose activity change, negative = inhibition, usual class: inhibitors | AID 493014 | 340,000 tested, 0.05% active | ABC-DLBCL IkBa-CBG/CBR reporter, luminescence ratio, 4 h; active means well fitted inhibition curve with a large enough effect in the signal ratio, with a control signal flat, not every such curve was filed as active; inconclusive means small, poorly fitted or top-dose-only effect, or effect the other way, or a change in a side signal; the % refers to the signal ratio;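 further: plate controls were basal doxycycline-induced cells for no effect and cells given 10 µM MG132 for full effect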
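TMD8 ABC-DLBCL cells carrying doxycycline-inducible green luciferase fused to IkappaBalpha plus unfused red luciferase were exposed to compounds (up to 46 uM) for 4 hrs at 37C. Activity came from the overlap-corrected green/red luminescence ratio.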
Mito fusion act: mitochondrial division inhibition or fusion activation; S. cerevisiae fusion-defective mutant growth rescue, CellTiterGlo 48 h; Potency, µM (highest dose often 46.1 µM), for the others: top-dose growth rescue (activation), usual class: activators; 320,000 tested, 0.23% active; AID 485298; further: % of control where 0% means no effect; nearly all actives have a fitted effect of over 45% in size
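Compounds are tested for their ability to restore growth of mitochondrial fusion-defective yeast strains at non-permissive 37C in YPEG medium over 48 hours. Viability is quantified by luciferase luminescence.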
RORg inh: inhibitors of mouse ROR gamma transcriptional activity; Drosophila S2 Gal4-RORgamma UAS-luciferase reporter, 20 h; Potency, µM (titrated, usually from 53.6 µM), inactives show at the top dose activity change, negative = inhibition, actives largely listed as inhibitors; 310,000 tested, 5.4% active; AID 2551; further: on the % scale 0 is the no-effect control and ±100 the full control effect; nearly all actives have a fitted effect of over 60% in size
Target sequence (P51450 whole entry, looked up, the tested form may be a part): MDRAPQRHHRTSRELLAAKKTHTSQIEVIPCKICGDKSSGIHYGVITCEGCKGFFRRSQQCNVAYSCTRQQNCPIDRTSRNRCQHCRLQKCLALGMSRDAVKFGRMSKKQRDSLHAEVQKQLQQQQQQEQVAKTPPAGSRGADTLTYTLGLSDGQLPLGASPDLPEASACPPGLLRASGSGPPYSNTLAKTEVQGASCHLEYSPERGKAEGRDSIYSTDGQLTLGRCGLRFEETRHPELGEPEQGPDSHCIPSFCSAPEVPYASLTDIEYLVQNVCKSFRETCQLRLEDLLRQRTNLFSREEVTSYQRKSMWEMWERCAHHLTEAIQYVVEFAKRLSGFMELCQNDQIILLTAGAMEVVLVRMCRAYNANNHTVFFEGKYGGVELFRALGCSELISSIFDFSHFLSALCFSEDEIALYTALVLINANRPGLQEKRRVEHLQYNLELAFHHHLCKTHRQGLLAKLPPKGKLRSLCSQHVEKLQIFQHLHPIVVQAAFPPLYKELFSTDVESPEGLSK
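Stable Schneider cell line, Gal4 DNA-binding domain fused to ROR gamma, UAS-luciferase. Cmpd 1 hr RT → CuSO4 700 uM final → 20 hr RT → luciferase reagent 10 min → luminescence.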
a7 integrin act: activates integrin-mediated alleviation for muscular dystrophy; alpha7betagal myoblasts, beta-gal FDG fluorescence, 48 h; Potency, µM (titrated, usually from 38.3 µM), for inactives: at the highest dose activation, usual class: activators; 350,000 tested, 0.064% active; AID 624291;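 further: 100% = response of the positive control SU9516; nearly all actives have a fitted effect of over 60% in size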
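Alpha7betagal+/- myoblasts (passage 13) were plated 16-24 hr, then exposed to compounds (1:260 dilution of DMSO stock) for 48 hours at 37C. After MPER lysis, β-galactosidase reporter activity was read as FDG fluorescence (ex 480/em 540) after 30 minutes.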
uPA generation: blocks generation of uPA at the cell surface | cell surface uPA generation assay, qHTS | Potency, µM (highest dose often 38.3 µM), without a hit: at the top dose activity change, negative = inhibition, hits mostly inhibitors | 330,000 tested, 0.31% active | AID 540303; active means well fitted inhibition curve with a large enough effect; inconclusive means small, poorly fitted or top-dose-only effect; inactive means no such curve, though single readings can be large or run the other way; tested in mouse RAW 264.7 cells; further: on the % scale 0 is the no-effect control and ±100 the full control effect; nearly all actives have a fitted effect of over 55% in size
Gal4-VP16 FLuc: inhibits Gal4-VP16 luciferase reporter, ROR gamma counter-screen. Drosophila S2 Gal4-VP16 UAS-luciferase, luminescence, 20 h. Potency, µM (highest dose often 53.6 µM), inactives show at the top dose activity, negative = inhibition, actives largely listed as inhibitors. 310,000 tested, 3.5% active. AID 2546;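 further: Gal4-VP16 expression switched on by copper sulfate through the metallothionein promoter; on the % scale 0 is the no-effect control and ±100 the full control effect; nearly all actives have a fitted effect of over 50% in size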
* marks the source's active call; other numbers are inactive results; u = inconclusive; x = no result given; [ ] = another dose, or the depositor's remark. Rows were chosen to be rich in hits. Some 5.5% of all compounds tested hit in one or more screens of this group. Unless noted, the call rests on the fitted dose curve; in most records, active means well fitted curve in the direction sought with a large enough effect; inconclusive means small, poorly fitted or top-dose-only effect, or another doubt; inactive means no such curve, though single readings can be large; an effect the other way counts as inactive or inconclusive. Potency means the concentration at half of the fitted maximal effect.

SMILES	BCR signal inh	Mito fusion act	RORg inh	a7 integrin act	uPA generation	Gal4-VP16 FLuc
Cn1c(O)c(N=Nc2nc(-c3ccccc3)cs2)c2ccccc21	u	-2%	1.1µM*	2%	3%	u
CC1=NN(c2ccccc2)C(=O)/C1=C\c1sccc1C	0%	-5%	u	-4%	-1%	3%
C=CCS/C(N)=N\N=C\c1c(O)ccc2ccccc12	u	6%	0.5µM*	-15%	u	3.2µM*
CC(Oc1ccc(Cl)cc1Cl)C(=O)NN=C1CCN(C)CC1 (stereo not given)	-2%	3%	7.1µM*	-3%	-2%	10µM*
Cc1ccc(CN2CCN(CC(=O)N/N=C/c3ccccc3F)CC2)cc1	u	-2%	29%	8%	17%	25%
S=C(NCc1cccs1)Nc1cc(Cl)cc(Cl)c1	20%	-2%	13µM*	-37%	-3%	u
Cc1ccc(C23CC4CC(CC(C(=O)N5CCN(C)CC5)(C4)C2)C3)cc1	2%	0%	-2%	-55%	-14%	0%
CCOc1ccc(-n2c(C)cc(C(=O)CCl)c2C)cc1	u	-7%	u	-64%	-11%	1%
CCOc1ccc(S(=O)(=O)N2CCN(C)CC2)cc1NC(=O)c1ccccc1F	2%	0%	4µM*	9%	-9%	u
CCOC(=O)c1c(NC(=O)CSc2nnc(-c3cccnc3)o2)sc(C(C)=O)c1C	-1%	-3%	10µM*	12%	-7%	u
C=C1CCN(C(CC(C)C)C(=O)NCc2ccc(Cl)c(Cl)c2)S(=O)(=O)c2ccccc21 (stereo not given)	x	x	27%	x	x	3%
CCN(CC(=O)NCc1ccc(Cl)cc1)C(=O)c1cc(S(=O)(=O)N2CCOCC2)ccc1C	2%	x	x	-27%	-3%	x
CC(C)CCCC(C)C1CCC2C3CC=C4CC(O)CC[C@@]4(C)C3CC[C@@]12C (stereo not given in full)	x	x	3%	x	x	3%
Cc1cc(C)c(/C([O-])=C(/C(=S)Nc2ccc(SC(F)F)cc2)[n+]2ccccc2)cc1C	5%	-3%	11µM*	u	0%	-11%
CCOc1ccc(C2C(=O)N(C3CCCCCC3)CC(=O)N2Cc2ccc(F)cc2)cc1OC (stereo not given)	2%	x	x	x	x	x
O=C(Nc1nnc(-c2ccccc2Cl)o1)c1cc2cc([N+](=O)[O-])ccc2s1	-1%	15%	-20%	x	x	-4%
O=c1cc(-c2ccc(O)c(O)c2)oc2c1ccc1ccccc12	u	10%	x	-31%	2.5µM*	x
C[C@@H]1CN([C@H](C)CO)C(=O)c2cc(NC(=O)c3ccncc3)ccc2O[C@@H]1CN(C)C(=O)Nc1ccccc1	u	x	x	6%	15%	x
COc1ccccc1C(=O)c1cc2ccc(O)cc2oc1=O	u	1%	20µM*	-5%	4%	10%
COc1cccc(N2CN(CCc3ccccc3)CNC2=S)c1	-10%	-3%	14µM*	-9%	6%	u
Cc1cc(/C=C2\SC(=S)NC2=O)c(C)n1-c1ccc(O)cc1	u	-8%	21%	-12%	-13%	-21%
O=C(NCc1ccco1)c1ccc2nc3sc4c(c3c(=O)n2c1)CCCC4	10%	9%	4.5µM*	x	x	u
CCN(CC)CCNC(=O)c1c(C)[nH]c(/C=C2\C(=O)Nc3ccc(F)cc32)c1C	x	x	-9%[10 µM]	x	x	-11%
Cc1ccc2cccnc2c1NC(=S)NC(=O)c1ccccc1	u	-2%	1.3µM*	-47%	x	3.5µM*
NC(=O)C(=O)NN=C1C2CC3CC(C2)CC1C3	4%	0%	-15%	2%	-3%	7%
SMILES	BCR signal inh	Mito fusion act	RORg inh	a7 integrin act	uPA generation	Gal4-VP16 FLuc
COc1cc(NC(=S)NC(=O)c2cccs2)ccc1NC(=O)C(C)C	u	-4%	13µM*	-16%	-8%	u
COc1cc(NC(=O)C2CC(=O)N(Cc3ccco3)C2)c(OC)cc1Cl (stereo not given)	-6%	-4%	x	-3%	-3%	x
CC(C)c1ccc2[nH]c3c(c2c1)CCC/C3=N\NC(=O)c1ccncc1	u	5%	0.89µM*	-23%	-24%	5µM*
Nc1ncnc2c1ncn2[C@@H]1O[C@H](CNC(=O)[C@H]2CCC(=O)N2)[C@@H](O)[C@H]1O	3%	x	x	15%	-7%	x
N#CCCN(C(=O)COC(=O)CCc1ccccc1)c1ccccc1	6%	16%	12%	6%	-1%	-9%
CCNc1oc(/C=C/c2ccc(OCC)cc2)nc1C#N	u	-2%	23%	-13%	3.2µM*	-16%
CC(CNC(=S)Nc1cc(F)cc(F)c1)CSc1ccc(Cl)cc1 (stereo not given)	u	-5%	8.9µM*	-72%	4%	u
Cc1nn(-c2ccc(N3CCCCC3)nn2)c(C)c1CCC(=O)Nc1cc(F)ccc1F	8%	2%	-13%	9%	-2%	-2%
Cc1ccc2nc(CSc3nc(C)ccc3C#N)[nH]c2c1	u	12%	3.5µM*	0%	x	2µM*
Cc1ccc(-c2cc(-c3n[nH]c(=S)o3)c3ccccc3n2)cc1	u	u	7.1µM*	40%	-2%	4.5µM*
NC(=S)NN=C1CCCCCCCCC1	x	x	x	15%	-2%	x
Cc1cc(C)nc(-n2nc(C)cc2NC(=O)c2ccc(S(=O)(=O)N3CCOCC3)cc2)n1	u	4%	-11%	32%	0%	-4%
Cc1ccc(C(=O)O/N=C(\N)c2ccccn2)c(C)c1	u	2%	u	23%	-13%	6.3µM*
CC(C)(C)NC(=S)NCc1ccco1	-1%	-2%	1%	1%	0%	0%
O=[N+]([O-])c1ccc(Nc2ccccc2)c2nonc12	9%	-19%	23%	13%	-8%	-9%
CC(c1ccccc1)n1c(SCC(=O)N2CC(=O)Nc3ccccc32)nc2ccccc2c1=O (stereo not given)	10%	0%	34%	-12%	6%	-8%
Cc1ccc(C(=O)NCC(=O)N/N=C/c2cccs2)cc1[N+](=O)[O-]	4%	-7%	-32%	5%	9%	1%
CC1(C)CC(=O)C(C=Nc2cccnc2)=C(O)C1	u	1%	-21%	-12%	-19%	-7%
C=CCNC(=S)Nc1ccc2nc(C)oc2c1	3%	-4%	-16%	0%	-2%	-12%
CC(C)CN1CC[C@@]2(CCCN(C(=O)c3cnccn3)C2)C1	x	x	2%	x	x	-12%
COc1ccc(OC)c(NC(=S)N2CCC(C(O)(c3ccccc3)c3ccccc3)CC2)c1	17%	17%	16µM*	2%	1%	u
O=C(N/N=C/c1cccnc1)c1ccc([N+](=O)[O-])cc1Cl	0%	0%	-33%	-1%	0%	2%
Cc1cc(C(=O)NN=C(Cc2ccccc2)Cc2ccccc2)c(C)o1	u	-2%	u	4%	-22%	u
Cc1oc(-c2ccccc2F)nc1CS(=O)(=O)CC(=O)NC(C)CCc1ccccc1 (stereo not given)	-9%	11µM*	9%	-19%	2%	3%
